The record followed here is PubChem BioAssay (NCI).

Compounds without any hit were thinned out: in the full panel of roughly 83,000, 20% have a hit.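 Activity criterion: percent growth below 10, measured after cells in 96-well plates were exposed to a single compound concentration for 48 hours.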 Unmarked numbers belong to inactive results. Calls of active or inactive are those of the source.

Among the test systems are SK-MEL-2 melanoma; EKVX NSCLC; SN12C renal; UO-31 renal; TK-10 renal; ACHN renal; CAKI-1 renal; A498 renal; CCRF-CEM leukemia; MOLT-4 leukemia; SR leukemia; RPMI-8226 leukemia; OVCAR-8 ovarian; OVCAR-5 ovarian; OVCAR-4 ovarian; SK-OV-3 ovarian; IGROV1 ovarian; OVCAR-3 ovarian; HS 578T breast; NCI/ADR-RES ovarian.
Holding throughout (test): NCI-60 one-dose screen, 48 h (100 = growth as untreated, 0 = no growth, -100 = all killed)
What all share (conditions): 10 µM unless noted

Turning to `CCCCNC(=O)Oc1ccc(/C(=C(/C)Cc2ccc(OC)cc2)c2ccc(OCCN(CC)CC)cc2)cc1`, the growth in the test with SK-MEL-2 melanoma was 102%; with EKVX NSCLC, 83.9%; in the test on SN12C renal, 83.8%; in the test on UO-31 renal, 58.4%; in the test on TK-10 renal, 79.7%; in the test on ACHN renal, 91.1%. The growth in the test on CAKI-1 renal was 89.9%; with A498 renal, 102%; in the test with CCRF-CEM leukemia it was 49.3%; in the test with MOLT-4 leukemia, 48.3%; in the test with SR leukemia, 16.7%; in the test on RPMI-8226 leukemia it was 66.3%. The growth in the test with OVCAR-8 ovarian is 86.9%; in the test on OVCAR-5 ovarian, 82%; with OVCAR-4 ovarian, 80.3%; in the test with SK-OV-3 ovarian, 97%; in the test with IGROV1 ovarian, 93.7%; in the test on OVCAR-3 ovarian, 82%. For the same compound, the growth is 76.9% in the test with HS 578T breast and 91.1% with NCI/ADR-RES ovarian.

Consider `Cc1csc(Nc2nc(-c3ccccn3)nc(C(Cl)(Cl)Cl)n2)n1`, for which the growth was 95.8% with SK-MEL-2 melanoma; 95.1% in the test on EKVX NSCLC; 97.9% in the test with SN12C renal; 84.3% in the test with UO-31 renal; 94.8% in the test with TK-10 renal; 79.7% with ACHN renal. Moreover, the growth with CAKI-1 renal was 82.2%; with A498 renal, 90.7%; in the test with CCRF-CEM leukemia, 59.2%; in the test with MOLT-4 leukemia it was 67.9%; in the test on SR leukemia, 53.2%; in the test with RPMI-8226 leukemia, 91.5%. Also, the growth is 77.7% with OVCAR-8 ovarian; 108% in the test with OVCAR-5 ovarian; 83.6% in the test with OVCAR-4 ovarian; 97.8% in the test on SK-OV-3 ovarian; 82.1% in the test on IGROV1 ovarian; 97.4% in the test with OVCAR-3 ovarian. Further, the growth is 115% with HS 578T breast and 66.8% in the test with NCI/ADR-RES ovarian.

Regarding `Clc1ccc(/C=N\N=C\c2ccc(Cl)c(Cl)c2)cc1Cl`, the growth was 18.4% in the test on SK-MEL-2 melanoma; 111% in the test with EKVX NSCLC; 87.3% with SN12C renal; 77.4% with UO-31 renal; 97.5% in the test with TK-10 renal; -3.05% (active) in the test on ACHN renal. For the same compound, the growth was 33% in the test on CAKI-1 renal; 108% in the test on A498 renal; 83.1% with CCRF-CEM leukemia; 93.1% in the test on MOLT-4 leukemia; 103% in the test on SR leukemia; 102% in the test with RPMI-8226 leukemia. The growth in the test on OVCAR-8 ovarian was 85.7%; in the test on OVCAR-5 ovarian, 66.9%; with OVCAR-4 ovarian, 97.9%; in the test on SK-OV-3 ovarian it was 87.4%; in the test with IGROV1 ovarian, 79.5%; with OVCAR-3 ovarian it was 119%. In addition, the growth is 106% with HS 578T breast and 77.3% with NCI/ADR-RES ovarian.

On to `Clc1cccc(Nc2ncnc3ccc(-c4cnc5[nH]ccc5c4)cc23)c1`, for which the growth with SK-MEL-2 melanoma was 81.3%; with EKVX NSCLC, 10%; with SN12C renal, 77.3%; in the test with UO-31 renal, 54.9%; in the test on TK-10 renal, 14.4%; in the test on ACHN renal it was 47.1%. Moreover, the growth with CAKI-1 renal is 49%; in the test on A498 renal, 23.1%; in the test with CCRF-CEM leukemia, 66.7%; in the test with MOLT-4 leukemia, 50.1%; with SR leukemia, 60%; with RPMI-8226 leukemia, 60%. Also, the growth in the test on OVCAR-8 ovarian was 68.2%; in the test with OVCAR-5 ovarian it was 78.7%; in the test with OVCAR-4 ovarian, 85%; in the test on SK-OV-3 ovarian it was 71.1%; with IGROV1 ovarian, 25.1%; in the test with OVCAR-3 ovarian it was 64.6%. Also, the growth in the test on HS 578T breast was 81.4%; with NCI/ADR-RES ovarian it was 77%.

Take `CN1C(=O)/C(=C\c2c(Cl)cccc2Cl)c2ccccc21`: the growth with SK-MEL-2 melanoma was 97.7%; in the test on EKVX NSCLC, 87.6%; with SN12C renal it was 94.8%; with UO-31 renal it was 75.4%; in the test on TK-10 renal, 89.4%; with ACHN renal it was 97.2%. Besides, the growth in the test with CAKI-1 renal was 68.3%; in the test with A498 renal, 55.4%; in the test with CCRF-CEM leukemia it was 89.5%; in the test with MOLT-4 leukemia it was 79.4%; in the test on SR leukemia, 34.3%; in the test on RPMI-8226 leukemia, 84.2%. In addition, the growth in the test with OVCAR-8 ovarian is 94.1%; with OVCAR-5 ovarian it was 98.6%; in the test with OVCAR-4 ovarian, 87.9%; in the test on SK-OV-3 ovarian, 99.2%; in the test with IGROV1 ovarian, 92.1%; in the test on OVCAR-3 ovarian, 95.4%. In addition, the growth with HS 578T breast was 81.7%; in the test with NCI/ADR-RES ovarian it was 80.1%.

For `COc1ccc(/C=C/C(=O)c2cccc(OCCCCOc3cccc(C(=O)/C=C/c4ccc(OC)c(OC)c4)c3)c2)cc1OC`, the growth was 81.2% with SK-MEL-2 melanoma; 55% with EKVX NSCLC; 79.9% in the test with SN12C renal; 62% in the test with UO-31 renal; 114% in the test with TK-10 renal; 77.8% in the test with ACHN renal. Moreover, the growth in the test with CAKI-1 renal was 74.2%; in the test on A498 renal it was 79.9%; with CCRF-CEM leukemia, 62.7%; in the test on MOLT-4 leukemia, 62.8%; in the test with SR leukemia it was 69.4%; in the test with RPMI-8226 leukemia it was 35.6%. In addition, the growth is 68.3% in the test with OVCAR-8 ovarian; 102% in the test on OVCAR-5 ovarian; 32.9% with OVCAR-4 ovarian; 89.6% in the test on SK-OV-3 ovarian; 75.2% in the test on IGROV1 ovarian; 80.9% in the test on OVCAR-3 ovarian. Also, the growth is 78.4% in the test on HS 578T breast and 78.1% in the test with NCI/ADR-RES ovarian.

With `COc1ccc(/C=C(\C#N)n2nnc3cc(Cl)ccc32)cc1`, the growth is 26.1% in the test with SK-MEL-2 melanoma; 11.4% in the test with EKVX NSCLC; 11.7% in the test on SN12C renal; 25.9% in the test on UO-31 renal; 25.6% with TK-10 renal; 14.6% in the test with ACHN renal. In addition, the growth with CAKI-1 renal was 32.7%; in the test with A498 renal, -23.5% (active); with CCRF-CEM leukemia it was 12.4%; in the test on MOLT-4 leukemia it was 14.2%; in the test on SR leukemia it was 19%; in the test on RPMI-8226 leukemia, 8.04% (active). Besides, the growth in the test on OVCAR-8 ovarian is 12.6%; with OVCAR-5 ovarian, -33.7% (active); with OVCAR-4 ovarian, 25.5%; with SK-OV-3 ovarian, 44.4%; in the test with IGROV1 ovarian, 3.88% (active); in the test on OVCAR-3 ovarian, -35.8% (active). The growth is -8.59% (active) in the test with HS 578T breast and -11.6% (active) in the test on NCI/ADR-RES ovarian.

Turning to `C=CCn1c(C)nc2ccc(Nc3nc(Nc4ccc5nc(C)n(CC=C)c5c4)c4ccccc4n3)cc21`, the growth in the test on SK-MEL-2 melanoma is -83.8% (active); with EKVX NSCLC, 2.58% (active); in the test on SN12C renal, -74.9% (active); in the test with UO-31 renal, -91.4% (active); in the test on TK-10 renal, -88.5% (active); in the test with ACHN renal it was -80% (active). The growth in the test with CAKI-1 renal was -24.1% (active); in the test with A498 renal it was 99.5%; in the test with CCRF-CEM leukemia, -20.8% (active); in the test with MOLT-4 leukemia it was -45.5% (active); with SR leukemia it was -57.2% (active); with RPMI-8226 leukemia it was -43.3% (active). For the same compound, the growth with OVCAR-8 ovarian was -48.6% (active); in the test with OVCAR-5 ovarian, 25.1%; in the test with OVCAR-4 ovarian, -93.3% (active); with SK-OV-3 ovarian, -63.7% (active); with IGROV1 ovarian it was -47.5% (active); in the test on OVCAR-3 ovarian, -95.4% (active). Moreover, the growth is -41.4% (active) in the test on HS 578T breast and 53.5% with NCI/ADR-RES ovarian.
